Experimental findings from PubChem BioAssay (NCI) are described below.

Experiment in all cases: NCI-60 one-dose screen, 48 h (100 = growth as untreated, 0 = no growth, -100 = all killed)
The test system of one test is SR leukemia. The following applies: 10 µM unless noted.
For the next test, the system named is RPMI-8226 leukemia. To be noted: 10 µM unless noted.
Another test relates to OVCAR-8 ovarian. The following applies: 10 µM unless noted.
For a further test, the system named is OVCAR-5 ovarian. To be noted: 10 µM unless noted.
For the next test, the system named is OVCAR-4 ovarian. To be noted: 10 µM unless noted.
The test system of another test is SK-OV-3 ovarian. To be noted: 10 µM unless noted.
For another test, the system named is IGROV1 ovarian. The following applies: 10 µM unless noted.
A further test has as its system OVCAR-3 ovarian. To be noted: 10 µM unless noted.
For the next test, the system named is HS 578T breast. The following applies: 10 µM.
Another test relates to NCI/ADR-RES ovarian. To be noted: 10 µM unless noted.
The test system of the next test is T-47D breast. To be noted: 10 µM unless noted.
In another test the test system is BT-549 breast. To be noted: 10 µM unless noted.
The next test deals with MDA-MB-435 melanoma. To be noted: 10 µM unless noted.
In a further test the test system is SW-620 colon. To be noted: 10 µM unless noted.
A further test relates to MCF7 breast. To be noted: 10 µM unless noted.
Another test has as its system HCT-116 colon. The following applies: 10 µM unless noted.
In a further test the test system is HCC-2998 colon. The following applies: 10 µM unless noted.
In a further test the test system is KM12 colon. To be noted: 10 µM unless noted.

About 83,000 compounds went through this panel and 20% of them were active in at least one assay; those are over-represented in the sample as a whole.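 Values shown are percent growth following 48 h exposure of cells in 96-well plates to a single concentration of compound; below 10 was considered active.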 A number with no mark means an inactive call. Activity calls are given as the source filed them.

Regarding `CCCCn1c(C)nc2ccc(Nc3nc(Cl)nc4nc[nH]c34)cc21`, the growth with SR leukemia is 42.5%; in the test on RPMI-8226 leukemia it was 43.7%; with OVCAR-8 ovarian it was 78.2%; with OVCAR-5 ovarian it was 74.5%; with OVCAR-4 ovarian, 68.4%; in the test with SK-OV-3 ovarian it was 77%. Besides, the growth in the test on IGROV1 ovarian was 68.2%; in the test on OVCAR-3 ovarian, 62.7%; with HS 578T breast it was 6.13% (active); with NCI/ADR-RES ovarian, 101%; with T-47D breast it was 33.9%; in the test with BT-549 breast, 47.8%. In addition, the growth in the test with MDA-MB-435 melanoma is 77.2%; in the test with SW-620 colon it was 78.6%; in the test with MCF7 breast, 76.5%; in the test on HCT-116 colon, 67.7%; in the test on HCC-2998 colon it was 94%; in the test with KM12 colon, 77.5%.
Regarding `N#Cc1nc(-c2ccc(Cl)cc2)cc(-c2ccc(Nc3nc(N4CCCCC4)nc(N4CCCCC4)n3)cc2)c1N`, the growth was 105% in the test with SR leukemia; 111% in the test on RPMI-8226 leukemia; 96.5% with OVCAR-8 ovarian; 113% in the test on OVCAR-5 ovarian; 110% with OVCAR-4 ovarian; 90.9% in the test with SK-OV-3 ovarian. For the same compound, the growth with IGROV1 ovarian was 91.4%; in the test with OVCAR-3 ovarian, 105%; with HS 578T breast it was 94.1%; in the test on NCI/ADR-RES ovarian, 102%; in the test on T-47D breast it was 100%; in the test with BT-549 breast, 99.2%. Further, the growth in the test on MDA-MB-435 melanoma is 106%; in the test with SW-620 colon, 99.3%; in the test with MCF7 breast, 99.6%; in the test with HCT-116 colon, 102%; in the test on HCC-2998 colon, 112%; in the test with KM12 colon, 107%.
Consider `COc1cccc2nc(Nc3cccc(NC(=O)c4ccc(N5CCN(C)CC5)c(C(F)(F)F)c4)c3)ccc12`, for which the growth in the test on SR leukemia was -7.69% (active); in the test on RPMI-8226 leukemia, 7.17% (active); in the test with OVCAR-8 ovarian it was 30.7%; in the test with OVCAR-5 ovarian it was 61.5%; in the test on OVCAR-4 ovarian, 39.5%; in the test with SK-OV-3 ovarian, 81.7%. Also, the growth in the test with IGROV1 ovarian is 28.6%; in the test on OVCAR-3 ovarian, 29.6%; in the test with HS 578T breast, 32.6%; in the test with NCI/ADR-RES ovarian it was 43.9%; in the test with T-47D breast it was 36.7%; with BT-549 breast, 67%. In addition, the growth in the test on MDA-MB-435 melanoma was 19.9%; with SW-620 colon, -33.3% (active); in the test with MCF7 breast, -12.9% (active); with HCT-116 colon it was 6.56% (active); in the test on HCC-2998 colon, -7.74% (active); in the test on KM12 colon it was -7.59% (active).
For the compound `COc1ccc(/C=C(/C(=O)N2CCN(c3ccccc3)CC2)c2cc(OC)c(OC)c(OC)c2)cc1N`, the growth was 12.5% in the test on SR leukemia; 7.73% (active) in the test with RPMI-8226 leukemia; 19.7% with OVCAR-8 ovarian; 53.2% in the test with OVCAR-5 ovarian; 52.3% in the test with OVCAR-4 ovarian; 36.9% with SK-OV-3 ovarian. The growth in the test with IGROV1 ovarian is 36.3%; with OVCAR-3 ovarian, -43.8% (active); in the test on HS 578T breast, 36.6%; with NCI/ADR-RES ovarian, 7.6% (active); in the test on T-47D breast, 65.3%; with BT-549 breast, 9.88% (active). The growth with MDA-MB-435 melanoma was -48.7% (active); with SW-620 colon, 25.9%; in the test with MCF7 breast it was 19.9%; in the test with HCT-116 colon, 9.1% (active); in the test on HCC-2998 colon, 25.3%; with KM12 colon, 14.4%.
`C=CCn1c(C)nc2cc(Nc3nc(N4CCCC4)nc4nc[nH]c34)ccc21`: the growth was -9.28% (active) in the test on SR leukemia; 29.9% in the test with RPMI-8226 leukemia; 74.7% in the test with OVCAR-8 ovarian; 30.6% in the test with OVCAR-5 ovarian; -30.4% (active) in the test on OVCAR-4 ovarian; 59% in the test on SK-OV-3 ovarian. Further, the growth with IGROV1 ovarian was 55.8%; in the test with OVCAR-3 ovarian, -11.3% (active); in the test on HS 578T breast it was -0.0485% (active); with NCI/ADR-RES ovarian, 94.7%; with T-47D breast, 45%; in the test on BT-549 breast, -33.6% (active). The growth in the test on MDA-MB-435 melanoma is 9.16% (active); in the test on SW-620 colon, 40.8%; with MCF7 breast it was 73.5%; in the test on HCT-116 colon, -40.2% (active); with HCC-2998 colon, 76.4%; in the test with KM12 colon, 13.1%.
Regarding `Nc1c(C(=O)c2ccc(Br)cc2)sc2nc3c(cc12)CCCC3`, the growth in the test with SR leukemia is 65.3%; with RPMI-8226 leukemia, 94.6%; in the test on OVCAR-8 ovarian it was 98.7%; in the test on OVCAR-5 ovarian, 88%; with OVCAR-4 ovarian, 105%; in the test on SK-OV-3 ovarian, 106%. The growth was 108% in the test on IGROV1 ovarian; 95.4% with OVCAR-3 ovarian; 109% in the test on HS 578T breast; 85.7% with NCI/ADR-RES ovarian; 101% in the test on T-47D breast; 89.4% with BT-549 breast. For the same compound, the growth was 49.9% in the test with MDA-MB-435 melanoma; 105% in the test on SW-620 colon; 88.4% with MCF7 breast; 98.5% in the test on HCT-116 colon; 99.6% in the test on HCC-2998 colon; 75.4% in the test on KM12 colon.
Take `O=C1/C(=C\c2cccn2Cc2ccc(F)cc2)c2ccccc2N1c1c(Cl)cccc1Cl`: the growth in the test with SR leukemia is 76%; in the test on RPMI-8226 leukemia, 74.6%; with OVCAR-8 ovarian it was 81.5%; in the test with OVCAR-5 ovarian, 81.9%; in the test on OVCAR-4 ovarian, 34.1%; in the test with SK-OV-3 ovarian, 96.2%. Also, the growth in the test with IGROV1 ovarian is 55.8%; in the test on OVCAR-3 ovarian, 80.7%; in the test on HS 578T breast, 92.9%; in the test on NCI/ADR-RES ovarian it was 76.1%; in the test on T-47D breast, 19%; in the test on BT-549 breast, 95.6%. Further, the growth was 107% in the test with MDA-MB-435 melanoma; 92% with SW-620 colon; 12.6% in the test with MCF7 breast; 70.8% with HCT-116 colon; 81.5% with HCC-2998 colon; 54.4% in the test on KM12 colon.
On to `CC(=O)c1c(C)nc(-c2cc(C)cc(Cl)c2)nc1-c1cccc(Oc2ccccc2)c1`, for which the growth is 10.1% in the test with SR leukemia; 46.4% with RPMI-8226 leukemia; 91.8% with OVCAR-8 ovarian; 107% with OVCAR-5 ovarian; 85.1% with OVCAR-4 ovarian; 84% in the test with SK-OV-3 ovarian. Also, the growth with IGROV1 ovarian was 77.7%; with OVCAR-3 ovarian, 38.6%; in the test with HS 578T breast, 59.8%; in the test on NCI/ADR-RES ovarian it was 25.1%; in the test with T-47D breast, 72.3%; with BT-549 breast it was 64.3%. Besides, the growth with MDA-MB-435 melanoma is -4.76% (active); in the test with SW-620 colon it was 25.7%; with MCF7 breast, 43.5%; in the test with HCT-116 colon, 30.5%; in the test on HCC-2998 colon it was 77.6%; in the test with KM12 colon, 30.7%.
For `COc1ccc(C(=O)C(C#N)c2cc(OC)c(OC)c(OC)c2)cc1` (configuration not stated), the growth is 71.5% in the test with SR leukemia; 96.7% in the test with RPMI-8226 leukemia; 93% with OVCAR-8 ovarian; 106% in the test with OVCAR-5 ovarian; 102% in the test with OVCAR-4 ovarian; 105% in the test with SK-OV-3 ovarian. Also, the growth with IGROV1 ovarian was 110%; with OVCAR-3 ovarian it was 111%; in the test with HS 578T breast, 105%; with NCI/ADR-RES ovarian, 108%; in the test on T-47D breast, 98.3%; in the test with BT-549 breast, 98.3%. For the same compound, the growth in the test on MDA-MB-435 melanoma was 101%; in the test with SW-620 colon it was 107%; in the test on MCF7 breast it was 99.6%; with HCT-116 colon, 97.5%; in the test with HCC-2998 colon it was 100%; with KM12 colon, 115%.
